Inconclusive results are not listed. A call without a number means that no potency is given here. Active and inactive are the calls of the source. The call rests on the fitted dose curve; in most records, active means well fitted cell-killing curve with a large enough effect; inconclusive means small, poorly fitted or top-dose-only effect; inactive means no such curve, though single readings can be large or run the other way.
Test: qHTS of pediatric cancer cell lines to identify multiple opportunities for drug repurposing: Primary screen for SK-N-SH cells (AID 1347098); further: nearly all actives have a fitted effect of over 65% in size; further: potency means the concentration at half of the fitted maximal effect
Conditions: SK-N-SH viability, CellTiter-Glo luminescence, 48 h; series mostly up to 57 µM
Summary of the method: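 Cells (500-1,000/well) rested 5 h, then received compounds for 48 h; metabolically active cells were measured by CellTiter-Glo luminescence. Final concentrations spanned up to 46 µM (MIPE, 11-point) or 0.59 nM-46 µM (NPC, 8-point) in primary screens, 11-point in follow-ups.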

Structure (SMILES) | Potency
CC12CC3CC(C)(C1)CC(N)(C3)C2 | 27.1 µM (active)
CCOC(=O)Nc1ccc(NCc2ccc(F)cc2)nc1N | inactive
C[C@H]1c2cccc(O)c2C(O)=C2C(=O)[C@]3(O)C(O)=C(C(N)=O)C(=O)[C@@H](N(C)C)[C@@H]3[C@@H](O)[C@@H]21 | inactive
CN(C)CCC=C1c2ccccc2C=Cc2ccccc21 | 27.3 µM (active)
CN1C(C(=O)Nc2ccccn2)=C(O)c2ccccc2S1(=O)=O | inactive
CC1(CN2CCC(n3c(=O)[nH]c4ccccc43)CC2)OCc2ccccc2-n2cccc21 (configuration not stated) | 24.4 µM (active)
CN1CCC(=C2c3ccccc3CC(=O)c3sccc32)CC1 | 24.1 µM (active)
Nc1nc2c(ncn2COC(CO)CO)c(=O)[nH]1 | inactive
COc1ccccc1OCCNCC(O)COc1cccc2[nH]c3ccccc3c12 (configuration not stated) | inactive
Cc1cc(C(C)(C)C)cc(C)c1CC1=NCCN1 | inactive
Cc1cn([C@H]2C=C[C@@H](CO)O2)c(=O)[nH]c1=O | inactive
COc1ccc2[nH]cc(CCNC(C)=O)c2c1 | inactive
COc1ccccc1OCC(O)CN1CCN(CC(=O)Nc2c(C)cccc2C)CC1 (configuration not stated) | inactive
Fc1ccc([C@@H]2CCNC[C@H]2COc2ccc3c(c2)OCO3)cc1 | inactive
Cn1cnc2c1c(=O)[nH]c(=O)n2C | inactive
CC(C)C(=O)Nc1ccc([N+](=O)[O-])c(C(F)(F)F)c1 | 12.1 µM (active)
O=C1Cc2cc(CCN3CCN(c4nsc5ccccc45)CC3)c(Cl)cc2N1 | inactive
CC(C(=O)O)c1cccc(C(=O)c2ccccc2)c1 (configuration not stated) | inactive
Cn1c(=O)c2[nH]cnc2n(C)c1=O | inactive
CN1CCC(=C2c3ccccc3C=Cc3ccccc32)CC1 | 24.1 µM (active)
NC(=O)NO | inactive
Clc1ccccc1C(c1ccccc1)(c1ccccc1)n1ccnc1 | inactive
CC(COc1ccccc1)N(CCCl)Cc1ccccc1 (configuration not stated) | inactive
Cc1ccc(-c2cc(C(F)(F)F)nn2-c2ccc(S(N)(=O)=O)cc2)cc1 | inactive

Test: qHTS of pediatric cancer cell lines to identify multiple opportunities for drug repurposing: Primary screen for NB1643 cells (AID 1347099); further: nearly all actives have a fitted effect of over 50% in size
Conditions: NB1643 neuroblastoma viability, CellTiter-Glo luminescence, 48 h; series mostly up to 46 µM
Summary of the method: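 Luminescence from CellTiter-Glo served as readout of metabolically active cells after 48 h compound exposure. Titrations: MIPE 11-point, from 0.78 nM; NPC 8-point, from 0.59 nM (final). Concentration-response curves came straight from the primary screen.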

Structure (SMILES) | Potency
CC(C)(Oc1ccc(C2CC2(Cl)Cl)cc1)C(=O)O (configuration not stated) | inactive
C[C@H]1c2cccc(O)c2C(O)=C2C(=O)[C@]3(O)C(O)=C(C(N)=O)C(=O)[C@@H](N(C)C)[C@@H]3[C@@H](O)[C@@H]21 | inactive
CN1CCC(=C2c3ccccc3CC(=O)c3sccc32)CC1 | inactive
Nc1nc2c(ncn2COC(CO)CO)c(=O)[nH]1 | inactive
COc1ccccc1OCCNCC(O)COc1cccc2[nH]c3ccccc3c12 (configuration not stated) | inactive
Cc1cc(C(C)(C)C)cc(C)c1CC1=NCCN1 | inactive
Cc1cn([C@H]2C=C[C@@H](CO)O2)c(=O)[nH]c1=O | inactive
COc1ccccc1OCC(O)CN1CCN(CC(=O)Nc2c(C)cccc2C)CC1 (configuration not stated) | inactive
Fc1ccc([C@@H]2CCNC[C@H]2COc2ccc3c(c2)OCO3)cc1 | inactive
Cn1cnc2c1c(=O)[nH]c(=O)n2C | inactive
O=c1c(-c2ccc(O)cc2)coc2cc(O)cc(O)c12 | inactive
NC(=O)NO | inactive
CC(COc1ccccc1)N(CCCl)Cc1ccccc1 (configuration not stated) | inactive

From PubChem BioAssay (NCATS)
